# “And” between values parts separate entries of the source, which are not always exact repeats. Equal values may be shown once. This is part of a sample that, as a whole, favours compounds with a hit. Of some 83,000 tested, about 20% had one in any assay.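 Interpretation: 100, growth as untreated; towards 0, rising growth inhibition; 0, no net growth; 0 to -100, cell death. Compounds scoring below 10 were considered active.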 The source made the active and inactive calls. Starred links: 1 amine or outer side, 2 acyl side, 3 side chain; linkers in the order of their positions; H or OH if unused. Positions of bridges follow the written chain, without caps; N, C: chain ends. Non-standard residues stand in square brackets, D forms with d. Residues, ends and D or L forms follow the SMILES beside them. Chains are numbered I, II in the order given. Actinocin(9to1) = Cc1c2oc3c(C)ccc(C(=O)[*:1])c3nc-2c(C(=O)[*:2])c(N)c1=O; aThr = C[C@H](O)[C@H](N)C(=O)O; NMeV = CN[C@H](C(=O)O)C(C)C; Sar = CNCC(=O)O
# Test system: CAKI-1 renal
# Experiment: NCI-60 one-dose screen, 48 h (100 = growth as untreated, 0 = no growth, -100 = all killed)
# Conditions: 0.0025 µM
# Protocol: Growth inhibition of the CAKI-1 human tumor cell line is measured as a screen for anti-cancer activity. Cells are grown in 96 well plates and exposed to the test compound for 48 hours. Compounds are tested at a single concentration, which is 10^-5 M for most compounds. The reported endpoint is percent growth (GI% or GIPRCNT), where numbers from 0 - 100% represent growth inhibition, and numbers from -100% - 0 represent cell death. For example, a value of 40 represents 60% growth inhibition. A value of 0 means no net growth occurred over the course of the experiment. A value of -40 indicates 40% of cells at the beginning of the experiment died by the end of the experiment. A value of -100 means all cells are dead at the end of the experiment.
# NCI-60 Human Tumor Cell Lines Screen was performed using the standard one-dose NCI protocol, which is described in more detail at https://dtp.cancer.gov/discovery_development/nci-60/default.htm.
# Compounds with GIPRCNT values below 10 were considered active. Activity score was based on GIPRCNT using the following formula: […]
# Score is 0 for GIPRCNT values of 100 or above, 50 for GIPRCNT values of 0, and 100 for GIPRCNT values of -100.
row,SMILES,growth
1,"Cc1c2oc3c(C)ccc(C(=O)N[C@@H]4C(=O)N[C@H](C(C)C)C(=O)N5CCC[C@H]5C(=O)N(C)CC(=O)N(C)[C@@H](C(C)C)C(=O)O[C@H]4C)c3nc-2c(C(=O)N[C@@H]2C(=O)N[C@H](C(C)C)C(=O)N3CCC[C@H]3C(=O)N(C)CC(=O)N(C)[C@@H](C(C)C)C(=O)O[C@H]2C)c(N)c1=O (I: [aThr][dV]P[Sar][NMeV] / II: [aThr][dV]P[Sar][NMeV]; ester I:1-I:C, II:1-II:C; linker I:N-II:N via Actinocin(9to1))",92.2% (inactive)

# Same assay, conditions: 10 µM
row,SMILES,growth
1,CSc1ccc2c(c1)C(N1CCN(C)CC1)Cc1ccccc1S2 (configuration not stated),19.5% (inactive)
2,O=c1[nH]cc(F)c(=O)[nH]1,28.5% (inactive) and 63.3% (inactive)
3,Nc1ccc2cc(Br)c3ccccc3c2c1,20.1% (inactive)
4,CN(C)CCC(=O)c1c[nH]c2ccccc12,94.4% (inactive)
5,Cc1cnc(/C=N\NC(N)=S)c2cccc(N)c12,2.66% (active)
6,Cc1cc(NCCCN(C)C)c2ccc3c(ccc4c(NCCCN(C)C)cc(C)nc43)c2n1,-41.7% (active)
7,"Cc1c2oc3c(C)ccc(C(=O)N[C@@H]4C(=O)N[C@H](C(C)C)C(=O)N5CCC[C@H]5C(=O)N(C)CC(=O)N(C)[C@@H](C(C)C)C(=O)O[C@H]4C)c3nc-2c(C(=O)N[C@@H]2C(=O)N[C@H](C(C)C)C(=O)N3CCC[C@H]3C(=O)N(C)CC(=O)N(C)[C@@H](C(C)C)C(=O)O[C@H]2C)c(N)c1=O (I: [aThr][dV]P[Sar][NMeV] / II: [aThr][dV]P[Sar][NMeV]; ester I:1-I:C, II:1-II:C; linker I:N-II:N via Actinocin(9to1))",-13.7% (active)
8,CCCCCCCCCCCCCCCCCN,91.1% (inactive)
9,O=C(/C(=C/c1ccccc1)CBr)c1ccccc1,60.1% (inactive)
10,CN1CCN(c2ccc3nc(-c4ccc5nc(-c6ccc(O)cc6)[nH]c5c4)[nH]c3c2)CC1,92.6% (inactive)
11,COc1cc(C(C)(C)C)cc(OC)c1C(O)(c1c(OC)cc(C(C)(C)C)cc1OC)c1c(OC)cc(C(C)(C)C)cc1OC,-69.1% (active)
12,S=c1[nH]nc(Cc2ccccc2)c(=S)[nH]1,97.6% (inactive)
13,BrC/C=C/C[P+](c1ccccc1)(c1ccccc1)c1ccccc1,103% (inactive)
14,N#C/C(=C1C=C/C(=N\O)C(Cl)=C\1)c1ccccc1,5.29% (active)

# Same assay, conditions: 25 µM
row,SMILES,growth
1,O=c1[nH]cc(F)c(=O)[nH]1,39.4% (inactive)

# Same assay, conditions: 50 µM
row,SMILES,growth
1,O=c1[nH]cc(F)c(=O)[nH]1,43.2% (inactive)

# Source: PubChem BioAssay (NCI)
